In PubChem BioAssay (NCATS):
A number with no mark means an inactive call. Inconclusive results are not listed. The source made the active and inactive calls. Unless noted, the call rests on the fitted dose curve; in most records, active means well fitted curve in either direction with a large enough effect (not every such curve was filed as active); inconclusive means small, poorly fitted or top-dose-only effect, or another doubt; inactive means flat fitted curve, though single readings scatter.

How the values were obtained:
[1] = molecular target: Lysosomal acid glucosylceramidase (Homo sapiens) (UniProt P04062); assay: Glucocerebrosidase-p2 (AID 348; in the data active means potency below about 10 µM; further: potency means the concentration at half of the fitted maximal effect); settings: purified GBA, blue fluorogenic substrate, 40 min
Sequence of Lysosomal acid glucosylceramidase (Homo sapiens) (P04062 whole entry, looked up): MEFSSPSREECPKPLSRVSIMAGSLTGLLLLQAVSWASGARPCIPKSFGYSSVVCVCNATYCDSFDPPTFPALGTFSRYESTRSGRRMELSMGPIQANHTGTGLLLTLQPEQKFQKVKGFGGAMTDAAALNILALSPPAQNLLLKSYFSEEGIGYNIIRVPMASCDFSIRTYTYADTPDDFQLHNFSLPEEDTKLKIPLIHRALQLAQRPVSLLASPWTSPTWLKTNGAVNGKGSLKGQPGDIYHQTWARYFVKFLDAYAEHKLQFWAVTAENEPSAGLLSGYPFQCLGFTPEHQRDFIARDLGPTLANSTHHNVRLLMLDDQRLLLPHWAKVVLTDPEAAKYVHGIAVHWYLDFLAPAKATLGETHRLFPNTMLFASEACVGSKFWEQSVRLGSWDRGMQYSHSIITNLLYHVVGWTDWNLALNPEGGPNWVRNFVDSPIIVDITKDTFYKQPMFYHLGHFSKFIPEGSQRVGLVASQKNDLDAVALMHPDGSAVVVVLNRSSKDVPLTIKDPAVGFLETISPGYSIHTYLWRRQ
Summary of the method: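 Compounds titrated from 0.6 nM upwards against 0.2 nM enzyme in pH 5.9 citric acid/KH2PO4, taurocholate, tween-20; blue fluorogenic substrate 80 uM, 40 min room temperature, stopped and read Ex 365/Em 440 for AC50.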

[2] = AP1 Signaling Pathway (AID 357); settings: ME-180 AP-1-bla reporter, EGF-induced, beta-lactamase ratio, 5 h; at 7.69 µM (top of the series) unless noted;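 further: ME-180 reporter cells stimulated with EGF at its EC50 level; on the % scale 0 is the no-effect control and ±100 the full control effect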
Summary of the method: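 Cells are seeded overnight, exposed to compound titrations and an EC50 level of EGF for 5 hours at 37 °C, then loaded with CCF4 dye for 2.5 hours. Beta-lactamase activity under the AP-1 element is read as a blue/green ratio.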

[3] = molecular target: Cytochrome P450 1A2 (Homo sapiens) (UniProt P05177); assay: p450-cyp1a2 (AID 410; calls by dose curve; further: potency means the concentration at half of the fitted maximal effect;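 on activity change, negative = inhibition: -100% = full effect of reference inhibitor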); settings: recombinant CYP1A2, luciferin-ME demethylation, luminescence; series mostly up to 11.4 µM
Sequence of Cytochrome P450 1A2 (Homo sapiens) (P05177 whole entry, looked up): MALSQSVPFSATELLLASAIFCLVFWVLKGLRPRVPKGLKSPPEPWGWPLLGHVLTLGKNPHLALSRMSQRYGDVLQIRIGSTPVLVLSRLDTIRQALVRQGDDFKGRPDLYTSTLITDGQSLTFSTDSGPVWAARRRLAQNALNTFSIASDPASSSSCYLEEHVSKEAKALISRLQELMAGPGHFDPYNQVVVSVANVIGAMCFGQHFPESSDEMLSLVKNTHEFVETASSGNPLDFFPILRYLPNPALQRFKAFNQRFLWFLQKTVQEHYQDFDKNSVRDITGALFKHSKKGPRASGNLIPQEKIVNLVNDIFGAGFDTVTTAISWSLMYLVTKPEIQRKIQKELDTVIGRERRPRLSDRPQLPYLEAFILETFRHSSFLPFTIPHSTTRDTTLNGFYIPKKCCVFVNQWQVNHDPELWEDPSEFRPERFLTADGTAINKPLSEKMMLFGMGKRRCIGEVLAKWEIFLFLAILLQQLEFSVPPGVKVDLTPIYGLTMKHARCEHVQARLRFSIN
Summary of the method: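 Inhibition was calculated relative to 57 uM furafylline (full inhibition). The reaction used human CYP1A2 at 20nM with Luciferin-ME at its Km, 100uM, driven by an NADPH-regenerating system for 60 min at room temperature.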

[4] = NFAT Signaling Pathway (AID 444); settings: Jurkat NFAT-bla M1, carbachol, beta-lactamase ratio, 5 h; at 7.69 µM (top of the series) unless noted;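 further: carbachol stimulus at about its EC50 of 1 µM final; on the % scale 0 is the no-effect control and ±100 the full control effect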
Summary of the method: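 Read-out: CCF4 FRET ratio (460 nm/530 nm) after 1 h RT dye loading, used for %activity and AC50 from titration series. Cells: Jurkat NFAT-β-lactamase/M1 line, treated with compound plus 1 uM carbachol for 5 h, 37 °C.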

[5] = Stat Signaling Pathway (AID 446); settings: ME-180 SIE beta-lactamase reporter, IL-6 stimulated, 5 h; at 7.69 µM (top of the series) unless noted;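 further: ME-180 cervical cancer cells given 40 pM IL-6 alongside compound; SIE-controlled beta-lactamase reporter measured as 460/530 nm FRET emission ratio; on the % scale 0 is the no-effect control and ±100 the full control effect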
Summary of the method: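 ME-180 cells carrying a SIE-driven beta-lactamase reporter are stimulated with 40 pM IL-6 for 5 h at 37C in the presence of compound. The 460/530 nm FRET substrate ratio is read after 2.5 h at RT. Data are normalised to 300 pM IL-6 and to 125 nM JAK inhibitor controls.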

[6] = molecular target: Glucocorticoid receptor (Homo sapiens) (UniProt P04150); assay: GR-GFP Redistribution (AID 450;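 active means compounds whose dose series gives a full or clear partial fitted curve of increased nuclear translocation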; further: potency means the concentration at half of the fitted maximal effect); settings: U2OS GR-GFP nuclear translocation, laser cytometry, 2 h
Sequence of Glucocorticoid receptor (Homo sapiens) (P04150 whole entry, looked up, the tested form may be a part): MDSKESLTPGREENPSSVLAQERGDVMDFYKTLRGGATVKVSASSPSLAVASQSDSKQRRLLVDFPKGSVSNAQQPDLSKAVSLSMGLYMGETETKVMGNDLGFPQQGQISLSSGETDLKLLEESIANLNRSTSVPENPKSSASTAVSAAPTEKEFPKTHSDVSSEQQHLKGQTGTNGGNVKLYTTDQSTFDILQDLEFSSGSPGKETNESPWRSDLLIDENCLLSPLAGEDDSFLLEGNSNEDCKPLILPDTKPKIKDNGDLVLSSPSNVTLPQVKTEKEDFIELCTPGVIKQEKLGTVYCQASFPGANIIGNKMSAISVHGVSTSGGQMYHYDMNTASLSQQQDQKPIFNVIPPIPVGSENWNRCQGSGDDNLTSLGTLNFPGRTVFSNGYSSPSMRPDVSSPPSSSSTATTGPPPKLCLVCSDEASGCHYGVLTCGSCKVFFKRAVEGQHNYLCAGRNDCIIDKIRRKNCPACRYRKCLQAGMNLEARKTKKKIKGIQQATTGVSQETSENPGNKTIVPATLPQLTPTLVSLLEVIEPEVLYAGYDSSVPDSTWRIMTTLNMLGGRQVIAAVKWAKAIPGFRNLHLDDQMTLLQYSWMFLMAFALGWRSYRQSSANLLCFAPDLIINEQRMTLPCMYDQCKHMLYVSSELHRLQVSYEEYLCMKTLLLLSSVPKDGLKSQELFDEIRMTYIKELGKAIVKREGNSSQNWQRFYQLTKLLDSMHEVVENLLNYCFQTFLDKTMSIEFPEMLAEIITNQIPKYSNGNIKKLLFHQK

[7] = molecular target: Glucocorticoid receptor (Homo sapiens) (UniProt P04150); assay: GR-EFC Redistribution (AID 451; calls by dose curve; further: potency means the concentration at half of the fitted maximal effect); settings: CHO-K1 GR-EFC translocation, beta-gal luminescence, 2 h
Summary of the method: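 Translocation of GR-ED fusion to nuclear EA restores b-gal, read by luminescence after 1 h room-temperature detection. Engineered CHO-K1 biosensor cells, 1,000/well, exposed 2 h at 37 C to titrations up to 46 uM final.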

[8] = molecular target: Mitogen-activated protein kinase 10 (Mus musculus) (UniProt Q61831); assay: JNK3 AlphaScreen Assay (AID 530); settings: JNK3 lysate, c-Jun phosphorylation; series mostly up to 11.4 µM;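 further: kinase came from lysate of stimulated human HepG2 cells; signal reports phosphorylation of biotinylated GST-cJun 1-79 at Ser73 with 10 µM ATP; on the % scale 0 is the no-effect control and ±100 the full control effect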
Summary of the method: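 Room-temperature AlphaScreen kinase assay; pre-activated HepG2 lysate as JNK3 source, biotin-GST-cJun(1-79) substrate, 10 uM ATP, compound 15 min preincubation.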

[9] = molecular target: 3',5'-cyclic-AMP phosphodiesterase 4B (Homo sapiens) (UniProt Q07343); assay: qHTS Assay for Inhibitors of PDE-IV (AID 607; active means well fitted activation curve with a large enough effect in the main read-out, with a control signal flat, not every such curve was filed as active; further: % of control where 0% means no effect); settings: HEK293 ACTOne CNG channel cells, membrane potential fluorescence; series mostly up to 22.9 µM
Sequence of 3',5'-cyclic-AMP phosphodiesterase 4B (Homo sapiens) (Q07343 whole entry, looked up): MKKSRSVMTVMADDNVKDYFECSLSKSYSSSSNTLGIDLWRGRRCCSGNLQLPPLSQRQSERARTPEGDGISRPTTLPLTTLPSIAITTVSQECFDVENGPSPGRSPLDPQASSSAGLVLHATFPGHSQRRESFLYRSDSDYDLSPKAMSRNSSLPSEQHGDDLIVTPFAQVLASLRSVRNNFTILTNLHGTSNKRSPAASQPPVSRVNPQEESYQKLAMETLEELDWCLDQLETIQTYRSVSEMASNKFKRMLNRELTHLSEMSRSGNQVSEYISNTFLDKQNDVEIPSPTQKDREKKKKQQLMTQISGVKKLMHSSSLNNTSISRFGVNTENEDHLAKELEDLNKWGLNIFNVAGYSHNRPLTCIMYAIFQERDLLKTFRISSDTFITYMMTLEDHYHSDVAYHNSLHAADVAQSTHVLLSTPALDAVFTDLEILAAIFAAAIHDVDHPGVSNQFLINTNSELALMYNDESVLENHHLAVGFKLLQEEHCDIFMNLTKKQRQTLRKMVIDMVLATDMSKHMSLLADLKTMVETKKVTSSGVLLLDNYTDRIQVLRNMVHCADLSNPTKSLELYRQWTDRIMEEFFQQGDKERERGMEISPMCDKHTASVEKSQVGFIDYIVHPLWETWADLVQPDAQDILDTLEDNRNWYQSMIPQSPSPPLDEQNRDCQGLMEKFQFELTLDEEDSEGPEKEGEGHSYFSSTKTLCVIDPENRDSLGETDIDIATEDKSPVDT
Summary of the method: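 HEK293 ACTOne cells with CNG channel (1000/well), endogenous PDE4; membrane potential dye, compounds up to 22.9 uM final. Fluorescence Ex 535/Em 590; RO 20-1724 (100 uM final) as reference.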

[10] = molecular target: Cytochrome P450 2C9 (Homo sapiens) (UniProt P11712); assay: qHTS Assay for Inhibitors and Substrates of Cytochrome P450 2C9 (AID 883; active means well fitted curve in the direction sought with a large enough effect; an effect the other way counts as inactive or inconclusive; further: nearly all actives have a fitted effect of over 60% in size; further: potency means the concentration at half of the fitted maximal effect); settings: recombinant CYP2C9, luciferin-H luminescence, 60 min; series mostly up to 11.4 µM
Sequence of Cytochrome P450 2C9 (Homo sapiens) (P11712 whole entry, looked up): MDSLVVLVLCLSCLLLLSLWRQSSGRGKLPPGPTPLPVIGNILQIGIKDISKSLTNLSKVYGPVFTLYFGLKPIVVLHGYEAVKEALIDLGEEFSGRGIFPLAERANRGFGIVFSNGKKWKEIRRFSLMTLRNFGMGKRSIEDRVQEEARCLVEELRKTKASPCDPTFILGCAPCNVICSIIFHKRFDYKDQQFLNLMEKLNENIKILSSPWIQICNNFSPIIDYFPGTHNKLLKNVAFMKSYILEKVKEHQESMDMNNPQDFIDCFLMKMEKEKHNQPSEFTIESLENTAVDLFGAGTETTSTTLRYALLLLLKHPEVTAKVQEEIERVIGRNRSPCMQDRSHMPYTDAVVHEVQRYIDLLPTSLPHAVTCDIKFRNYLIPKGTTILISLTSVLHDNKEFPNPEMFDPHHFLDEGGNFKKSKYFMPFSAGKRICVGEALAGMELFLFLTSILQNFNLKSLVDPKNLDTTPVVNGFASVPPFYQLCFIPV
Summary of the method: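 Inhibition of CYP2C9 is scored as loss of luminescence, with 57uM sulphaphenazole defining 100% inhibition. Substrate Luciferin-H is used at 100uM, equal to its KM; enzyme at 10nM in 25mM KPO4, 60 min at 37C with NADPH regeneration.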

[11] = molecular target: Cytochrome P450 3A4 (Homo sapiens) (UniProt P08684); assay: qHTS Assay for Inhibitors and Substrates of Cytochrome P450 3A4 (AID 884; active means well fitted curve in the direction sought with a large enough effect; an effect the other way counts as inactive or inconclusive; further: potency means the concentration at half of the fitted maximal effect; nearly all actives have a fitted effect of over 50% in size); settings: recombinant CYP3A4, Luciferin-PPXE luminescence; series mostly up to 57.1 µM
Sequence of Cytochrome P450 3A4 (Homo sapiens) (P08684 whole entry, looked up): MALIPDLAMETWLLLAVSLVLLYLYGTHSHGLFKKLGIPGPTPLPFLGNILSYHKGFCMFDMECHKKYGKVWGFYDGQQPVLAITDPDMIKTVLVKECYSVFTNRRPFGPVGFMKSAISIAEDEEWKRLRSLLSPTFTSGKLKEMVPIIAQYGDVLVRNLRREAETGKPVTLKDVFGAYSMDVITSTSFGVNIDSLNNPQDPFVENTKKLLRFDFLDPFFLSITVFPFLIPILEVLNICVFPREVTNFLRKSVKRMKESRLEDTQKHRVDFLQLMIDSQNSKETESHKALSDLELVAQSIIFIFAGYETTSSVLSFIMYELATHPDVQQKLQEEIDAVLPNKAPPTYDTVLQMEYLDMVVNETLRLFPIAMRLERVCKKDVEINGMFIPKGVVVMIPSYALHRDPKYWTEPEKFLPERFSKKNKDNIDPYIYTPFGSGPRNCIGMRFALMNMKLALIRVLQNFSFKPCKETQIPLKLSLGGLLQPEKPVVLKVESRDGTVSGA
Summary of the method: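 20 nM human CYP3A4 with 25 uM Luciferin-PPXE (at KM) in 200 mM KPO4, preincubated 10 min with compound; NADPH regeneration started a 60 min RT reaction. Luciferin detected by luminescence, normalized to 57 uM ketoconazole as full inhibition.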

[12] = molecular target: Cytochrome P450 3A4 (Homo sapiens) (UniProt P08684); assay: qHTS Assay for Activators of Cytochrome P450 3A4 (AID 885; active means well fitted curve in the direction sought with a large enough effect; an effect the other way counts as inactive or inconclusive; further: nearly all actives have a fitted effect of over 65% in size); settings: recombinant CYP3A4, Luciferin-PPXE luminescence, 60 min; series mostly up to 11.4 µM
Summary of the method: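 Human CYP3A4 (20 nM) with Luciferin-PPXE at 25 uM (its KM) in 200 mM KPO4; 10 min compound preincubation, then NADPH regeneration and 60 min reaction at RT. Luciferin read by luminescence; normalized to 57 uM ketoconazole full inhibition.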

[13] = molecular target: Cytochrome P450 2C19 (Homo sapiens) (UniProt P33261); assay: qHTS Assay for Inhibitors and Substrates of Cytochrome P450 2C19 (AID 899; active means well fitted curve in the direction sought with a large enough effect; an effect the other way counts as inactive or inconclusive; further: potency means the concentration at half of the fitted maximal effect; nearly all actives have a fitted effect of over 60% in size); settings: recombinant CYP2C19, luciferin-H EGE luminescence; series mostly up to 11.4 µM
Sequence of Cytochrome P450 2C19 (Homo sapiens) (P33261 whole entry, looked up): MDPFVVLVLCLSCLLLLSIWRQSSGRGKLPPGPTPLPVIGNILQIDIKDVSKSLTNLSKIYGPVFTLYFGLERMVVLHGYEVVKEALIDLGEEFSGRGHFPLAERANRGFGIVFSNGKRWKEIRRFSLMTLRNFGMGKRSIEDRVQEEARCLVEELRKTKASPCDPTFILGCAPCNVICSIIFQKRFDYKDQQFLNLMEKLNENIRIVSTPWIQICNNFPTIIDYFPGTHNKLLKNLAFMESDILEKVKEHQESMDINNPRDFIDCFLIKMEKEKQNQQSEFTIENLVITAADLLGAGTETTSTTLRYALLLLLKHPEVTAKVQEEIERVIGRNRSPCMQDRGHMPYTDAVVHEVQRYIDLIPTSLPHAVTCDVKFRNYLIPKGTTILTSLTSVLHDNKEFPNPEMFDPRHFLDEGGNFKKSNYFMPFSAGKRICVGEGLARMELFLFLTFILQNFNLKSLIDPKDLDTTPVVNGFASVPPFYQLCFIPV
Summary of the method: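 5nM enzyme + 10uM Luciferin-H EGE (=KM), 50mM KPO4; cpd pin-transferred, 10 min 37C; NADPH regen, 60 min 37C; stopped w/ luciferin detection reagent, 20 min; luminescence. Normalized to 57uM ketoconazole (AC100).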

[14] = molecular target: Cytochrome P450 2D6 (Homo sapiens) (UniProt P10635); assay: qHTS Assay for Inhibitors and Substrates of Cytochrome P450 2D6 (AID 891; active means well fitted curve in the direction sought with a large enough effect; an effect the other way counts as inactive or inconclusive; further: potency means the concentration at half of the fitted maximal effect; nearly all actives have a fitted effect of over 60% in size); settings: recombinant CYP2D6, luciferin-ME EGE luminescence; series mostly up to 11.4 µM
Sequence of Cytochrome P450 2D6 (Homo sapiens) (P10635 whole entry, looked up): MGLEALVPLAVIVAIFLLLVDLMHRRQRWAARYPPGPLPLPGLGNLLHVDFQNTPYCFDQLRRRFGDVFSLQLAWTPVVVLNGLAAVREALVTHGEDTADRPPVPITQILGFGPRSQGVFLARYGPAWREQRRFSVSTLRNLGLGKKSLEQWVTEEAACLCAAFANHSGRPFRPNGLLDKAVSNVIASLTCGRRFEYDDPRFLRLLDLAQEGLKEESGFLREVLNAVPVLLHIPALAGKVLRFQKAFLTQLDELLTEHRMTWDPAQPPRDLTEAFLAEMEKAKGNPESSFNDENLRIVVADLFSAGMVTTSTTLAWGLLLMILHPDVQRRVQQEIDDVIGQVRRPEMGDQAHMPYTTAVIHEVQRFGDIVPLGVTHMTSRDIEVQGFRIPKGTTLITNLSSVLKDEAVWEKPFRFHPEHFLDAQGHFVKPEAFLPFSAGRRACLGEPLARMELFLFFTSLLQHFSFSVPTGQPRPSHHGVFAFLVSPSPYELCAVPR
Summary of the method: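 Human CYP2D6 (5 nM) with 30 uM Luciferin-ME EGE (at Km) in 100 mM KPO4, compound preincubated 10 min, then NADPH regeneration system for 60 min at room temperature. Luciferin read by luminescence; normalized to 1.43 uM quinidine.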

SMILES	Potency [1] [µM]	activity change, negative = inhibition [2] [%]	Potency [3]	activity change, negative = inhibition [4] [%]	activity, negative = inhibition [5] [%]	Potency [6] [µM]	Potency [7] [µM]	Potency [8]	Potency [9]	Potency [10]	Potency [11]	Potency [12]	Potency [13]	Potency [14]	activity change, negative = inhibition [3]
N[C@H](C(=O)O)[C@@H](O)c1cnc[nH]1	> 11.4	6.1	inactive	-4.22	2.54	> 46	> 9.22	inactive	inactive	–	–	–	–	–	–
NS(=O)(=O)c1cc(Br)c(N=Nc2ccc(O)c3ncccc23)c(Br)c1	> 11.4	-0.828	1.26 µM (active)	10.5	21.9	> 46	> 9.22	inactive	inactive	inactive	–	–	–	–	–
CC(C)CO[C@H](c1ccc2c(c1)OCO2)[C@H](C)Br	> 11.4	-13.4	0.631 µM (active)	-8.77	7	> 46	> 9.22	inactive	inactive	2 µM (active)	3.16 µM (active)	inactive	0.0631 µM (active)	–	–
COc1ccc(CN[C@H](C)C(=O)O)cc1	> 11.4	-9.23	inactive	-12	2.1	> 46	> 9.22	inactive	inactive	–	–	–	–	–	–
O=C(O)Cn1ccnc1[N+](=O)[O-]	> 11.4	9.71	inactive	-1.99	6.87	> 46	> 9.22	inactive	inactive	–	–	–	–	–	–
Cc1c(C)c(C)c(CC2(C)CSC2)c(CC2(C)CSC2)c1C	> 11.4	10.3	inactive	0.756	6.86	> 46	> 9.22	inactive	inactive	–	–	–	–	–	–
CCOc1ccccc1/C=C(\C#N)C(N)=O	> 11.4	3.2	2 µM (active)	-1.04	4.29	> 46	> 9.22	inactive	inactive	inactive	–	–	–	–	–
O=C(O)CC[C@@]1(c2ccccc2)NC(=O)NC1=O	> 11.4	3.07	inactive	8.48	2.02	> 46	> 9.22	inactive	inactive	–	–	–	–	–	–
C=CCSc1nc2ccccc2c(=O)n1Cc1ccco1	> 11.4	-0.523	0.0251 µM (active)	2.6	-8.01	> 46	> 9.22	inactive	inactive	–	–	–	–	–	–
O=[N+]([O-])c1ccc(Cl)c(CNc2ncnc3c2ncn3[C@@H]2CCCCO2)c1	> 11.4	-3.17	5.01 µM (active)	6.3	1.26	> 46	> 9.22	inactive	inactive	–	–	–	–	–	–
NNC(=O)CCc1ccc2ccc3ccccc3c2c1	> 11.4	-3.44	0.0316 µM (active)	13.8	-11	> 46	> 9.22	inactive	inactive	1.58 µM (active)	0.398 µM (active)	inactive	0.251 µM (active)	1.58 µM (active)	–
O=C(C[C@@H]1C=Cc2ccccc2N1C(=O)c1ccccc1)c1ccccc1	> 11.4	-6.74	–	-22.9	-9.68	> 46	> 9.22	inactive	inactive	2.51 µM (active)	3.98 µM (active)	inactive	0.501 µM (active)	–	-23.2% [at 2.29 µM]
NNC(=O)Cc1cccnc1	> 11.4	-8.16	0.631 µM (active)	7.3	3.84	> 46	> 9.22	inactive	inactive	inactive	3.16 µM (active)	inactive	–	–	–
CC12CC[C@@H]3c4ccc(OP(=O)(O)O)cc4CCC3C1CCC2=O (some centres undefined)	> 11.4	2.65	–	10.4	-5.93	> 46	> 9.22	inactive	inactive	–	–	–	–	–	-13.4% [at 2.29 µM]
